Experimental findings from PubChem BioAssay (NCI) are described below.

The panel holds about 83,000 compounds, 20% with a hit somewhere; the sample as a whole holds those more often.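 Values shown are percent growth following 48 h exposure of cells in 96-well plates to a single concentration of compound; below 10 was considered active.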 A number with no mark means an inactive call. Active and inactive are the calls of the source.

The subject of this assay is MDA-MB-435 melanoma. The experiment in a line: NCI-60 one-dose screen, 48 h (100 = growth as untreated, 0 = no growth, -100 = all killed). The settings on record: 10 µM unless noted.
For the molecule `CCNC(=O)Oc1ccc(/C(=C(/C)Cc2ccc(OC)cc2)c2ccc(OCCN3CCCC3)cc2)cc1`, the growth was 61.2%.

Consider `Cc1cscc(C)c1=S`, for which the growth was 104%.

As for `CC(=O)N/C(=C1/OC(C(O)C(O)C(O)CO)CN1C)[P+](c1ccccc1)(c1ccccc1)c1ccccc1` (centres undefined), the growth was 103%. As to `COC(=O)c1c2c(n3ccc(C)cc13)C(=O)c1ccccc1C2=O`, the growth was 93.4%. As to `COc1cc2nc(Nc3cccc(F)c3)nc(Nc3cc(C)[nH]n3)c2cc1OC`, the growth is -88.7% [20 µM] (active).

Regarding `CC1=CCC[C@@H]2C1(C)CC[C@H](C)[C@@]2(C)CC1=CC(=O)C(SC(C)(C)C)=CC1=O` (some centres undefined), the growth was 97.2%. As to `O=C(/C=C/c1cccc(Cl)c1)c1cccc(OCCCCOc2cccc(C(=O)/C=C/c3cccc(Cl)c3)c2)c1`, the growth was 70.9%. As to `CCCNc1nc2ccccc2c2c(=O)c3cccc(Cl)c3sc12`, the growth was 101%. `COc1cccc(Nc2ccnc3[nH]c4ccc([N+](=O)[O-])cc4c23)c1`: the growth was -24.4% (active).

For the molecule `CCOC(=O)CSc1nc2sc3c(c2c(=O)n1-c1ccc([N+](=O)[O-])cc1)CCCCC3`, the growth was 77.3%. As to `COc1cccc2c(N=NC(=O)c3ccc(S(N)(=O)=O)cc3)c(O)[nH]c12`, the growth was 100%. For `Clc1nccc2c(-c3csc(-c4c[nH]c5ccccc45)n3)c[nH]c12`, the growth was 53.9%.

As to `COc1cc(/C=N/Nc2ccccc2F)cc(OC)c1OC`, the growth was 94.3%.

Turning to `COc1ccc2c(c1)c(-c1nc(-c3cn(C)c4ncccc34)cs1)cn2CCO`, the growth was 86.5%.
